Laboratory results published in PubChem BioAssay AID1508600 (Functional Genomics Laboratory (NCATS/FGL), 2020).
The campaign covered roughly 53,000 sequences. About 3,700 (7%) were called active.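 The calls were made as follows: active = gene knockdowns whose robust z-score for IL-1 alpha signal is at least 2 or at most -2, so actives lie on both sides; inactive = the rest.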 Shown is part of a subset that was picked to be rich in actives.

assay: Components of the Cytosolic LPS Sensing Pathway: Gene Identification via Genome-wide siRNA Screen; settings: RAW264.7 macrophages, IL-1a HTRF, actives lie on both sides, screened at 100 nM (by protocol), cells primed 5 h with Pam3CSK4 first;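 also: robust z of the log signal after scaling to non-targeting control siRNA wells of the plate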
Summary of the method: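 Mouse macrophage line RAW264.7 is transfected with siRNA (100 nM final), grown 48h, primed with TLR ligand Pam3CSK4 5 h and given intracellular LipidA 24 h. IL-1a in supernatant is read by HTRF and viability by luminescence.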

z-score, active:
CGACAAAAGCCACCUUUCGTT against Tm4sf4 -2.62
GGAACAAGGUAAAAUACAUTT against Nthl1 3.88
GGAAGAAAAAUAUGCUUUCTT against Pls3 2.7
GGCAUUUCAUAGAGAGAAUTT against LTO1 -2.21
GGAGCAUUCAAAUUACAUCTT against Ccni 4.62
GGGAUCAUAAAGAUAACUUTT against Fasn 2.2
CCAUCACGAGUGAAUUCGATT against Olfr945 -2.13
GGAUUCAGGAACACGGAGATT against D17H6S53E 2.29
GGUUCCUGGGAACCUAAGUTT against Med25 2.02
GCGGGUGAAAUACACCAAGTT against Trim28 -2.2
CGGUGACAUUUGUGAAACUTT against Smn1 -2.05
GGCAGCAUUGAGUGUGUGATT against Asb13 2.53
GGGCUAAUUGUGAACAUUUTT against Slc7a1 3.35
GGAAAUCGAGCAUGUCUUCTT against Stk32c 2.21
GGAACUUCGUCAGUACAUUTT against Setdb1 5.77
GCAGGGAUCUGGAUUUAAUTT against Arf5 3.37
UCCUCCUGUCUUACGUACGTT against Prlhr 2.05
CCUGUUUAGCAUCUGGGAGTT against Gpr1 6.24
GCCAUGCUCACUGAACUUCTT against Nanp -2.3
GCCAGGAAUGCUAUUCUCGTT against Lrg1 -2.26
GGUUCCUCUCAAAAUUCAATT against Gprc6a 3.13

z-score, inactive:
GGAAAAAGAACACCUUUUATT against Ints6l -0.74
GGAAAAGGGUCGUGCCUGUTT against Gm9991 -0.07
GGUUAGUAGUCUUCUUAUCTT against Olfr1173 0.291
GGAGCUGAUGGUUGAAUGUTT against Ehbp1 0.177
GCGACUCCCACAUACUCAGTT against Muc19 -0.215
CCUCAUGCUAGCCUCAUGATT against Actg1 -0.214
GUCGCAUCUCCAAAAAUGGTT against Olfr340 -1.46
GGCCGUAAUAUCUCCUCCUTT against Krt13 1.41
GCAUCUGUGCCGAUUAAAATT against Asb15 1.32
GGAGAAAACCUAGAAAUUUTT against Galnt1 0.238
UGCCACUGCCAAAAAAUAATT against Tex18 -0.838
GUCAAAGAGUUUCAGCAUCTT against Foxl1 0.664
CCUGGAUCAGCAAUCCACATT against Lpxn -0.503
GGCCAACACUCAGAAAAGGTT against Zfp474 1.59
GGUCUUUGUUAAGAAUCCUTT against Myo1f -0.496
CCACUUGUAGACUUGAUUUTT against Jag1 0.618
CCAGAGUUCUGGGAUUCCATT against Cyp2c66 -0.948
GAUCCGUUGGGAAAAGAACTT against Ssbp4 -0.881
GGACAUGACAUCCAAAGACTT against Prmt1 -0.649
GGUUGAAACUGCUCUCAAGTT against Prl2a1 1.77
CCUACAACAGAUGUGCAGCTT against Fam222b -1.82
GGUAUCUUUAGGUUUCUGGTT against Vmn2r37 0.499
GGUGCAUUCCUUGUGAAUGTT against Ctbp2 0.141
CGUCAAUGAAUUCGACUCUTT against Pnlip 0.348
GGUCUUGUGCAUAAAACAGTT against Ece2 -1.06
GGUGGAAUUCAUUUUGACATT against Dnajb6 -0.42
GGAUCGAGUUUGGUGUAGATT against Usp10 -1.39
GGUGGAGGAACGAAAGUUUTT against Ribc1 0.625
GGUGCAUGAAGAGUUAAAATT against Jade1 1.5
GGGAUGUCUGUUGAAAUAATT against Prcc -0.422
GCCCACGUACAGAAAACAGTT against Aox2 -1.72
GGAUGGAGCUACUGAAAUUTT against Dera 0.39
GGCACUUCAACAGCAGUUATT against Cep295 -1.27
GGUCUCCAUUUCUUUCUGCTT against Nmd3 -0.952
GGGUUUCUUCCCUGAGCUATT against Nxf7 -1.97
CCAAUGUUACGAGAAACUUTT against Smug1 1.02
GGCUUCAGUGAUGAAUGAATT against Tor1aip1 -0.594
GGUCCUAAAAUUUCCUCUUTT against Prdx3 0.854
GCCACCAAGUACUUUGGUUTT against Vmn1r76 1.34
GCGGGUUAACUUGUUUGGUTT against Zcwpw1 0.525
GGAGCGAGAAGCUUUAGAATT against Ubxn1 0.61
GGUAAAGCAAGAGAGUAUUTT against Hccs -0.629
GGAAAGCUCUCAAUACCUGTT against Olfr633 -0.688
GCUCUGUUCACACGUUUAATT against Arhgap10 -0.898
GGAUUUCUCGGAAGUCGAGTT against Cd3e 0.517
GGUAACACAGAAGAAAUCUTT against Higd1a -0.0444
CCUCUGGAUCUACGAGCUGTT against Odf4 -0.00669
GGAGAAAUGAAGGUAUACATT against Cert1 -1.12
GCCACCAUUAAAAGACUGATT against Gdnf 0.737
CCUGUAAGGUCUCUAGCAUTT against Exosc1 1.53
GGAAGAAGGAACAUGAUCUTT against Mrpl52 -0.928
GGAAUAUGCUGCAAAAAUCTT against Camk2g -1.58
GGAAGAGAAGUUGUCCAAATT against Creld1 0.477
GGGAAGAUUUUUCUGAUCUTT against Kcnk13 -1.52
GCUUAUCAUCUCCAGACAGTT against Svop -0.144
GGUCAUUCAAGAGAUACUATT against Dennd10 -0.65
GGCUGCUACUUCAGACAGCTT against Pou6f2 -0.163
GGAAGGGUCAGAAAAAUGUTT against Slc1a2 0.202
GGACCAUAAGCACAUGAUUTT against Prl7c1 0.668
GGUUCUGGAGAACAGAGUCTT against 4930483J18Rik -0.44
GGAAUUAAACCAUUUCAGUTT against Zbtb44 1.28
CCAAAUUAUCACCCUGUUCTT against Olfr763 -0.0232
GGAUCUCGGGAAAAAGUUGTT against Spesp1 0.185
GGUGGAGUUAGAAAACUACTT against BC048679 -0.341
GGAUGAUUAUUGGAGCUAUTT against Vtn 0.128
GGUGGUUUUGUUUCUUUUUTT against Tab3 0.643
GCAGCGGAGGGUCAAAGAATT against Pym1 0.783
GGAAGAAUUCUUGAAGAUGTT against Cetn4 1.13
AGUGAAACUAAACUGGAGUTT against 2610318N02Rik 1.41
CCCAUCCAAUAAGCAAUUGTT against Lpcat2 -0.696
GCGUCUCAUAGAGUUGGUGTT against Mblac2 0.0617
GCCGAACGUGUUUAAACUCTT against Psd3 0.0404
UUAAGGAAAUGUUCUGUUCTT against Olfr426 0.797
GCACUUGUGACUAUAAAGUTT against Celf2 0.262
GGAAGAUGGAGAUCAGACGTT against Foxd4 -0.498
UCAUCGCAACCAUCCACAGTT against Olfr530 0.464
GGCCAGAAUGUAUAAAGCUTT against Mboat7 -1
GCUUCUAAUUGGAGAUUGCTT against Bex3 -1.39
GGGAACAAGGAACUCAAAGTT against Cadm1 1.69
GGCCUGUUUUGUACUUUUATT against Polr3gl 0.149
GCUAACGAUAUUUAUCACGTT against Olfr385 -0.474
GAUCUAUCACCGGUACUGCTT against Gys1 0.154
CCUUUGUGUCCUAACGGUGTT against Tubb2b -0.158
GGCUUACUAACAGUUUUUGTT against Gem -0.29
GGUCACCUUAACCGAGAAGTT against Phkg1 0.19
CCAGACCAUUAACUUGAUUTT against Lsm8 -0.739
GGACUUAUCACUAUUUGCATT against Dlgap3 0.782
